Screens (PubChem BioAssay)
Cycloheximide cs: counter-screen hit for Shiga toxin inhibitors, cycloheximide; cell reporter, cycloheximide protein synthesis inhibition counterscreen; max response, %; 300,000 compounds, 12% hits; AID 2314; in the data active = max response mostly above about 13%, no sharp cut-off; inactive = mostly below about 14%; note: read at 38.3 µM for the half of the compounds with a filed dose; 0% is about no effect
Pf growth 96h: P. falciparum growth inhibition at 96 hours | P. falciparum luciferase reporter growth, 96 h | Potency, µM (titrated, usually from 28.7 µM), for the others: at the top dose activity change, negative = inhibition, hits mostly inhibitors | 320,000 compounds, 6.9% hits | AID 504834; note: potency is the fitted concentration of half-maximal effect; % is set by controls: 0 for no effect and ±100 for the full control effect
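96 h incubation, 37 C, 5% CO2, of luciferase-reporter P. falciparum-infected RBCs (2% hematocrit, 0.05% parasitemia final) with test compounds; endpoint luminescence.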
NS1 inh: inhibitors of influenza NS1 protein function | Potency, µM (doses to about 46.1 µM), for the others: at the top dose activity, positive = more growth | 270,000 compounds, 0.4% hits; calls by dose curve; note: potency is the fitted concentration of half-maximal effect; actives are rising curves; nearly all actives have a fitted effect of over 50% in size
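Recovery from NS1-induced slow growth read by OD600 in budding yeast switched to galactose assay medium (pH 6.0, -URA) at 1:100 dilution. Compound 23 nl per well; the matching strain lacking NS1 serves as control.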
SARS PLpro yeast: blocks SARS-CoV papain-like protease in a yeast assay; S. cerevisiae expressing SARS-CoV PLpro, growth rescue; Potency, µM (series often up to 32.9 µM), without a hit: at the top dose activity, positive = growth rescue, hits mostly activators; 330,000 compounds, 0.19% hits; AID 485353; calls by dose curve; note: potency is the fitted concentration of half-maximal effect; 0% is about no effect; nearly all actives have a fitted effect of over 55% in size
Shiga toxin inh: blocks Shiga toxin action in Vero cells; Vero cells, Shiga toxin protein synthesis inhibition reporter; inhibition, % at 38.7 µM; 290,000 compounds, 9.2% hits; AID 2315; in the data active = inhibition mostly above about 28%, no sharp cut-off; inactive = mostly below about 43%; note: 0% is about no effect
Pf growth 48h: P. falciparum growth inhibition at 48 hours (one generation). P. falciparum luciferase growth in erythrocytes, 48 h. Potency, µM (highest dose often 28.7 µM), inactives show at the top dose activity change, negative = inhibition, actives largely listed as inhibitors. 310,000 compounds, 5.9% hits. AID 504832; note: potency is the fitted concentration of half-maximal effect; % is set by controls: 0 for no effect and ±100 for the full control effect
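Here the parasites carry a stable luciferase gene and grow inside erythrocytes in Albumax-based RPMI medium with compound for one erythrocytic cycle. Activity is scored as loss of luminescent signal.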
An asterisk follows results filed as active; u = inconclusive; x = no result given; [ ] = dose if it differs, or a comment. Compounds with a hit are over-represented: about 21% of the library has one in this group of screens. Unless noted, calls come from the whole dose curve; as a rule, active = well fitted inhibition curve with a large enough effect; inconclusive = small, poorly fitted or top-dose-only effect, or another doubt; inactive = no such curve, though single readings can be large or run the other way.

SMILES	Cycloheximide cs	Pf growth 96h	NS1 inh	SARS PLpro yeast	Shiga toxin inh	Pf growth 48h
COc1ccc(NC(=O)c2ccc3c(c2)N(C)CCS3)cc1	59.5*	u	-3.8%	-1.0%	66.7*	201.3%
CN(CC(=O)Nc1ccc(Cl)cc1)C(=O)Cn1[nH]c(=O)c2ccccc2c1=O	x	-22.1%	x	5.1%	x	u
COc1ccc(OC)c(S(=O)(=O)NCC(c2cccs2)N2CCc3ccccc3C2)c1 (stereo not drawn)	x	u	x	-14.0%	x	14.7µM*
CC(NC(=O)Nc1ccc(Br)cc1)C(C)(C)C (stereo not drawn)	27.0*	u	-42.3%	-2.2%	79.7*	u
Cc1cc(NC(=O)NC(=O)c2ccc(F)cc2F)n[nH]1	19.4*	u	-1.3%	-0.3%	43.3*	176.2%
CCC(Sc1nc(C)cc(=O)[nH]1)C(=O)Nc1nc2c(s1)CCCC2 (stereo not drawn)	14.9*	u	1.2%	1.0%	42.0*	33.5%
COc1cc(CC(=O)O)ccc1OCc1ccccc1	2.3	40.5%	3.2%	0.7%	7.3	4.4%
COc1ccc(/C=N/N(C)C2=NS(=O)(=O)c3ccccc32)cc1	-5.8	11.7µM*	-2.1%	-0.5%	-4.4	x
Cc1ccc(S(=O)(=O)c2cc3ccccc3oc2=O)cc1	-6.4	8.6%	x	0.4%	-19.5	60.2%
Cc1ccc(C(=O)Nc2ccn(Cc3ccc(F)cc3)n2)o1	25.0*	44.8%	-8.7%	11.4%	56.0*	105.4%
COCCn1c(-c2ccccc2)cnc1SCC(=O)Nc1cccc2ccccc12	10.1	13.1µM*	-0.9%	-18.2%	-2.1	-23.4%
O=C1c2ccccc2OCOc2ccccc21	-2.3	5.9%	-10.4%	2.8%	-14.0	x
CN(C)CCCNC(=O)C(=O)Nc1ccc2c(c1)N(S(=O)(=O)c1cccs1)CCC2	x	u	x	0.3%	x	9.28µM*
CC(C)C(=O)Nc1cccc(NC(=S)NC(=O)c2ccc([N+](=O)[O-])cc2)c1	14.8	39.4%	1.9%	7.8%	53.7	1.6%
Cc1cc(-c2nnc(SCC(=O)Nc3ccc(F)cc3F)n2N)n[nH]1	4.7	-1.4%	1.3%	2.2%	-1.8	47.8%
Cc1cc(=O)[nH]c2cc(O)ccc12	-1.9	33.0%	7.3%	-3.2%	13.2	7.5%
CC(C)c1ccc2oc(-c3ccc(N)cc3)nc2c1	41.6*	-3.1%	22.8%	0.6%	117.2*	171.9%
O=C(N/N=C/c1cccnc1)c1ccc([N+](=O)[O-])cc1	-2.0	u	9.5%	-5.5%	19.3	-3.0%
COc1ccc(SCC(Cc2ccccc2)N2CCN(CC(C)C)CCC2=O)cc1 (stereo not drawn)	29.8*	x	x	x	53.1*	x
N/C(CSc1ccccn1)=N\OCc1c(Cl)cccc1Cl	17.9	14.5%	2.6%	0.4%	44.9*	56.1%
CCCC(C)NC(=O)CSc1nnc(-c2c[nH]c3ccccc23)o1 (stereo not drawn)	-2.8	8.5%	x	-0.6%	-8.2	-0.2%
COc1cc(N(C)C)cc(CN(C)CCc2ccc([N+](=O)[O-])cc2)c1O	7.3	x	x	x	20.5	x
N/C(=N\OC(=O)c1cc(Br)ccc1Cl)c1cccnc1	8.8	u	-0.1%	0.3%	23.0	u
O=C(COc1ccccc1Cl)c1ccc[nH]1	30.4*	111.6%	6.1%	-2.9%	57.1	114.4%
COc1cccc(OCC(=O)Nc2ccc(OC)c(OC)c2)c1	10.8	25.1%	-10.2%	-5.2%	27.8	2.5%
SMILES	Cycloheximide cs	Pf growth 96h	NS1 inh	SARS PLpro yeast	Shiga toxin inh	Pf growth 48h
OCC[C@@H]1C[C@@H](O)[C@H](O)[C@]2(CCc3ccccc3O2)O1	-0.4	44.0%	4.4%	-3.0%	-8.6	22.6%
CCCN(CCC)C(=O)CSc1nc2ccsc2c(=O)n1NC(=O)c1ccccc1	19.1*	222.0%	11.1%	4.9%	31.8	76.9%
COc1cc(C)ccc1OCCOCCOc1ccccc1[N+](=O)[O-]	21.6*	29.1%	-13.8%	u	10.9	-0.9%
COc1cnc(-c2ccccn2)nc1Sc1ccc(C)cc1	5.3	u	x	u	6.8	11.7µM*
COc1ccc(Cn2c(CCC(=O)NCCC(C)C)nc3ncccc3c2=O)cc1	-9.7	46.6%	-3.1%	3.5%	-0.6	10.3%[0.00184 µM]
COc1cnn(-c2ccccc2)c(=O)c1SCc1ccc(Cl)cc1Cl	-5.3	u	-14.6%	-1.2%	-4.7	u
Cc1c(N=Nc2ccc(O)cc2)c(=O)n(-c2ccccc2)n1C	-1.4	u	19.5%	0.3%	-8.2	15.1%
CCSC1=NC2(CCCCC2)Nc2sc3c(c21)CCCC3	-1.2	2.62µM*	-2.1%	-2.9%	-8.5	x
CCOc1ccc(OCCOC(=O)CN2C(=O)NC3(CCCC3)C2=O)cc1	x	25.3%	x	-1.7%	x	5.7%
Cc1ccc(C)c(N2CCN(S(=O)(=O)c3ccc4c(c3)CC(=O)N4C)CC2)c1	-1.9	-0.4%	11.3%	21.3%	-5.9	8.28µM*
Cc1ccc(C)c(NC(=O)CN(C)C(=O)c2cccc(S(=O)(=O)N(C)C)c2)c1	-1.1	-29.2%	x	0.0%	-6.0	u
O=C(O)c1ccc(N=Nc2c(-c3ccccc3)[nH]oc2=O)cc1	-3.7	5.7%	3.3%	0.0%	24.3	x
COc1cc(OC)cc(C(=O)NCC(=O)Nc2ccc(C)c(Cl)c2)c1	3.9	-23.9%	0.1%	-1.5%	20.4	-6.8%
COc1ccc(CCNC(=O)C2CCCN2C(=O)Nc2ccc(F)cc2)cc1OC (stereo not drawn)	5.4	5.3%	26.5%	2.9%	-3.2	13.9%
COc1cccc(NC(=O)C(=O)NCC(c2ccco2)N2CCc3ccccc3C2)c1 (stereo not drawn)	x	u	x	-0.1%	x	11.7µM*
COc1ccc(N2CCN(C(=O)c3ccc4ccccc4n3)CC2)cc1	-2.0	-3.5%	6.5%	0.1%	-6.0	-8.3%
COc1ccc(OC)c(Nc2ccc(Nc3cc(OC)ccc3OC)nn2)c1	-4.0	9.28µM*	17.2%	-10.1%	-6.1	u
